{"source": "PubChem BioAssay AID1779", "about": "(Sanford-Burnham Center for Chemical Genomics, 2009)", "note": "About 160 (0.055%) of roughly 290,000 compounds were called active. Cut-off read from the data, not from the text of the source: active = inhibition above about 50%; inactive = the rest. Only a selection was taken, and actives are over-represented in it overall."}
{"target": "Tyrosine-protein phosphatase non-receptor type 22 (Homo sapiens) (UniProt Q9Y2R2)", "sequence (Q9Y2R2 whole entry, looked up)": "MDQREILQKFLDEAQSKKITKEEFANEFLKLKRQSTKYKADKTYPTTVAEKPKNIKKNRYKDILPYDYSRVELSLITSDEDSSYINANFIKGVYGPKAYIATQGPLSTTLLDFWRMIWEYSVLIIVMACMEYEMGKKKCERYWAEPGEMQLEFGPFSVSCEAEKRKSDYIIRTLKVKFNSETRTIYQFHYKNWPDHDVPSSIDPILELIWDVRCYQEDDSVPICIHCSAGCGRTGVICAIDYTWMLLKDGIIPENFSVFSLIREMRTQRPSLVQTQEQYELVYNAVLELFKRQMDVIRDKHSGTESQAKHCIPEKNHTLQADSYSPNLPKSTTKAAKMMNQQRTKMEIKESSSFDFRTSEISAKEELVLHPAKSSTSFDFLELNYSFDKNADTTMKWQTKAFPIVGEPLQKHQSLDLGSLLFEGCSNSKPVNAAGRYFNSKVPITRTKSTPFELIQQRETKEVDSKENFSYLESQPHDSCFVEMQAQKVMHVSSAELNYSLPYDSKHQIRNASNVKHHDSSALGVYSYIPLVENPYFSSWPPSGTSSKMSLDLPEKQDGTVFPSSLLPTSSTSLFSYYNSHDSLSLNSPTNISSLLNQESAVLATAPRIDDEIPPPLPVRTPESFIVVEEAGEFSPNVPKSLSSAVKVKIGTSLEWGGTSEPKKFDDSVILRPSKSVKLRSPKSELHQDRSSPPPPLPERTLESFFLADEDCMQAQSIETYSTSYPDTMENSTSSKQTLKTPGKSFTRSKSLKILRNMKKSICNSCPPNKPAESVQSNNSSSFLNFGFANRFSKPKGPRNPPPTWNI", "test": "PTPN22 lymphoid phosphatase activity blockers – biochemical, fluorescence intensity, uHTS (AID 1779);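 note: plate controls were vehicle with enzyme for no effect and no enzyme for full effect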", "conditions": "recombinant LYP phosphatase, at 11.5 µM, hits give high values"}
{"compound": "CCOC(=O)C(C(C)C)C(N)Cc1ccc(F)cc1", "note": "(stereo unspecified)", "inhibition": "-7.7% (inactive)"}
{"compound": "COCCn1c(=O)c2cc3c(=O)n(CCOC)c(=O)c3cc2c1=O", "inhibition": "-8.5% (inactive)"}
{"compound": "CCCN1C(=O)COc2ccc(C(=O)c3ccccc3C(=O)O)cc21", "inhibition": "-4.6% (inactive)"}
{"compound": "CC1(C)Nc2ccccc2C(=O)N1c1ccccc1", "inhibition": "-11.8% (inactive)"}
{"compound": "Cc1cnc2cc(Cl)c(Cl)cc2n1", "inhibition": "-3.4% (inactive)"}
{"compound": "Cc1ccccc1Cn1cc(NC(=O)c2nn(C)cc2Cl)cn1", "inhibition": "60.2% (active)"}
{"compound": "CCCOc1ccc(/C=N/NC(=O)CSc2ccccn2)cc1OC", "inhibition": "0.2% (inactive)"}
{"compound": "COc1ccc(CNC(=O)Cc2ccc(NC(=O)C3=C(C)OCCS3)cc2)cc1", "inhibition": "-1.9% (inactive)"}
{"compound": "Cc1ccc(S(=O)(=O)NNC(=O)c2ccoc2C)cc1", "inhibition": "-5.8% (inactive)"}
{"compound": "CC1=NNC(=O)C1CCC(=O)N/N=C(\\C)c1ccccc1", "note": "(stereo unspecified)", "inhibition": "-4.6% (inactive)"}
{"compound": "Cc1cc(Cl)ccc1OCC(=O)OCC(=O)Nc1ccc(F)c([N+](=O)[O-])c1", "inhibition": "62% (active)"}
{"compound": "Cn1nc(-c2ccccn2)nc2c(=O)n(C)c(=O)nc1-2", "inhibition": "73.5% (active)"}
{"compound": "Cc1ccc(C)c(CN2C(=O)COc3ccc(C(=O)c4ccccc4C(=O)O)cc32)c1", "inhibition": "57.9% (active)"}
{"compound": "CCc1ccc2c(CC(=O)Nc3nnc(C4CC4)s3)coc2c1", "inhibition": "-7.3% (inactive)"}
{"compound": "CCCCOc1ccc(CN2CCCCC2)cc1", "inhibition": "67.8% (active)"}
{"compound": "CCC(=O)Nc1ccc(/C(C)=N/NC(=O)c2c(-c3ccccc3Cl)noc2C)cc1", "inhibition": "-2.5% (inactive)"}
{"compound": "CCn1cc(C(=O)NCCCN(CC(C)C)CC(C)C)c(=O)c2cc(S(=O)(=O)N(C)C3CCCCC3)ccc21", "inhibition": "-0.6% (inactive)"}
{"compound": "Cc1ccc(-n2cc(CN3CCN(C(=O)c4ncn[nH]4)CC3)c(-c3ccc(F)cc3)n2)cc1", "inhibition": "-3.9% (inactive)"}
{"compound": "CC1=NN(c2ccccc2)C(=O)/C1=C\\C=C1\\N(C)c2ccccc2C1(C)C", "inhibition": "6.4% (inactive)"}
{"compound": "Cc1ccc(C(=O)COC(=O)c2cc(=O)[nH]c3ccccc23)cc1", "inhibition": "-5.1% (inactive)"}
{"compound": "O=C(O)C1CC=CCC1C(=O)Nc1ccc(F)c(F)c1", "note": "(stereo unspecified)", "inhibition": "6.1% (inactive)"}
{"compound": "Cc1ccccc1Cn1cc(NC(=O)c2cc(-c3ccco3)on2)cn1", "inhibition": "-0.1% (inactive)"}
{"compound": "CCCc1cc(-c2n[nH]c(=S)n2CC(C)C)cs1", "inhibition": "58.3% (active)"}
{"compound": "COc1ccc(S(=O)(=O)N2CCCCCC2)cc1C(=O)OCc1c(C)noc1C", "inhibition": "50.5% (active)"}
{"compound": "O=C(NCc1ccncc1)c1cncc(Br)c1", "inhibition": "-9.5% (inactive)"}
{"compound": "Cc1nn(C)c(C(=O)N/N=C/c2cccnc2)c1Cl", "inhibition": "-2.8% (inactive)"}
{"compound": "C=CCc1ccc(OC)c(OC)c1", "inhibition": "-8.6% (inactive)"}
{"compound": "Cc1ccc(OCC(=O)N/N=C\\c2ccco2)c(C)c1", "inhibition": "51.3% (active)"}
{"compound": "Cc1c(C(=O)O)sc2nc(/C=C/c3cccc(F)c3)[nH]c(=O)c12", "inhibition": "-4.3% (inactive)"}
{"compound": "CC(=O)N1CCCN(Cc2cn(-c3cccc(C)c3)nc2-c2cccc(F)c2)CC1", "inhibition": "-2.6% (inactive)"}
{"compound": "COc1ccc(NC(=O)CN2C(=O)/C(=C3\\SC(=S)N(CCC(=O)O)C3=O)c3ccccc32)cc1", "inhibition": "69.2% (active)"}
{"compound": "c1cc(-n2nnc3cnccc32)ccn1", "inhibition": "-4.3% (inactive)"}
{"compound": "N#C/C(=C\\c1ccc(OCc2ccccc2)cc1)C(=O)Nc1ccc(C(=O)O)cc1", "inhibition": "3% (inactive)"}
{"compound": "CCN(CCO)Cc1csc2ccc(Br)cc12", "inhibition": "-8.6% (inactive)"}
{"compound": "COc1cc(/C=C2\\SC(=O)N(Cc3ccc(Cl)cc3)C2=O)cc([N+](=O)[O-])c1O", "inhibition": "33% (inactive)"}
{"compound": "CC1Sc2ccc(S(=O)(=O)CCC(=O)NC3CCCC(C)C3C)cc2NC1=O", "note": "(stereo unspecified)", "inhibition": "-6.7% (inactive)"}
{"compound": "COc1ccc2[nH]c(=O)c(CN(c3ccccc3OC)S(=O)(=O)c3ccccc3)cc2c1", "inhibition": "-5.9% (inactive)"}
{"compound": "Cc1cccc(-n2ccc(=O)c(C(=O)Nc3ccc(S(=O)(=O)Nc4onc(C)c4C)cc3)n2)c1", "inhibition": "-7.6% (inactive)"}
{"compound": "NC(=O)c1nn(-c2ccccc2)nc1NC(=O)CSc1nnnn1-c1ccc(Cl)cc1", "inhibition": "5.7% (inactive)"}
{"compound": "CCOC(=O)c1ccc(NC(=S)NC(=O)COc2ccccc2)cc1", "inhibition": "69.2% (active)"}
{"compound": "Cc1ccc(C(=O)O)cc1NC(=O)c1ccc2c(c1)C(=O)N(c1ccc([N+](=O)[O-])cc1)C2=O", "inhibition": "50.3% (active)"}
{"compound": "Cc1noc(C)c1COC(=O)c1ccc(S(=O)(=O)N2CCCCC2)cc1", "inhibition": "-3.8% (inactive)"}
{"compound": "C[C@H](NC(=O)Nc1cccc(C(F)(F)F)c1)C(=O)O", "inhibition": "-5.3% (inactive)"}
{"compound": "COc1cc(/C=C2/NC(=O)NC2=O)cc(Br)c1OCc1cccc(C(=O)O)c1", "inhibition": "4.5% (inactive)"}
{"compound": "N#CCN(CC#N)C(=O)C1c2ccccc2Oc2ccccc21", "inhibition": "-3.9% (inactive)"}
{"compound": "CC(C)n1c(C(=O)OCC(=O)NCc2ccc3c(c2)OCO3)cc2sccc21", "inhibition": "-13% (inactive)"}
{"compound": "Cc1cccn2c(=O)c3cc(C(=O)NC4CCCCC4)c(=N)n(CCN4CCOCC4)c3nc12", "inhibition": "-35.6% (inactive)"}
{"compound": "CCC(=O)NC(=S)Nc1ccc(NC(=O)COc2ccccc2)cc1", "inhibition": "-2.2% (inactive)"}
{"compound": "COc1cccc(N(C(=O)c2snc(C(N)=O)c2N)C(C(=O)NCC2CCCO2)c2cccs2)c1", "note": "(stereo unspecified)", "inhibition": "-2% (inactive)"}
{"compound": "COc1ccc(CNC(=O)c2cc(-c3cc(C)ccc3O)n[nH]2)cc1", "inhibition": "-3.7% (inactive)"}
{"compound": "Cc1ccccc1Cc1c(C)nc2ncnn2c1C", "inhibition": "-9% (inactive)"}
{"compound": "CC(=Nc1ccccc1)c1sc2ccccc2c1O", "inhibition": "2% (inactive)"}
{"compound": "Cc1cccc(NC(=O)Nc2cccc(C)n2)n1", "inhibition": "-5.9% (inactive)"}
{"compound": "CCCC(=O)NCCc1cc2ccc(C)c(C)c2[nH]c1=O", "inhibition": "67.2% (active)"}
{"compound": "Cc1cc(=O)n2c(n1)NC(Nc1cccc(C)c1C)=NC2c1ccc(F)cc1", "note": "(stereo unspecified)", "inhibition": "-3.8% (inactive)"}
{"compound": "Cc1ccc(C)c(CN2C(=O)COc3ccccc32)c1", "inhibition": "-5.6% (inactive)"}
{"compound": "COc1cc(/C=C2\\SC(=O)N(c3ccc(Cl)cc3)C2=O)cc([N+](=O)[O-])c1O", "inhibition": "91.6% (active)"}
{"compound": "O=C(CN1C(=O)/C(=C2\\SC(=S)N(CCS(=O)(=O)O)C2=O)c2ccccc21)Nc1cccc(Br)c1", "inhibition": "71% (active)"}
{"compound": "CCn1ncc(/C=N\\NC(=O)COc2cc(C)cc(C)c2)c1C", "inhibition": "-3.6% (inactive)"}
{"compound": "COc1ccc(C2=NN(C(=O)CCC(=O)O)C(c3ccc(OC)c(OC)c3)C2)cc1", "note": "(stereo unspecified)", "inhibition": "-7.5% (inactive)"}
{"compound": "COc1ccc(S(=O)(=O)Nc2nccs2)cc1OC", "inhibition": "-10.2% (inactive)"}
{"compound": "O=C(N/N=C/c1ccccn1)c1ccc(Cl)cc1", "inhibition": "-5.3% (inactive)"}
{"compound": "COc1ccc(C(C(=O)NC2CCCC2)N2CCc3ccccc32)cc1", "note": "(stereo unspecified)", "inhibition": "88.2% (active)"}
{"compound": "COc1ccc(-c2cc(C)no2)cc1S(=O)(=O)N1CCN(c2ccccn2)CC1", "inhibition": "-10.6% (inactive)"}
{"compound": "O=C(Nc1ccc2nc(-c3ccco3)c(-c3ccco3)nc2c1)N1CCCCCC1", "inhibition": "17.4% (inactive)"}
{"compound": "Cc1cccc(OCC(O)CN2CCOCC2)c1", "note": "(stereo unspecified)", "inhibition": "-8.2% (inactive)"}
{"compound": "O=C(Nc1cc(Cl)cc(Cl)c1)C(NCC1CCCO1)c1ccccc1", "note": "(stereo unspecified)", "inhibition": "0% (inactive)"}
{"compound": "COc1ccc(Cc2nnc(NC(=O)c3ccccc3F)s2)cc1", "inhibition": "-0.8% (inactive)"}
{"compound": "CSCC[C@H](NC(=O)Nc1cccc(Br)c1)C(=O)O", "inhibition": "-3.3% (inactive)"}
{"compound": "COc1ccccc1OCC(=O)N(Cc1nc(-c2ccccc2)no1)C(C)C", "inhibition": "-3.5% (inactive)"}
{"compound": "CC(=O)Nn1c(COc2ccccc2C)nc2ccccc2c1=O", "inhibition": "-4.5% (inactive)"}
{"compound": "Cc1ccc(N2C(=O)c3ccc(C(=O)O)cc3C2=O)cc1C", "inhibition": "-1.9% (inactive)"}
{"compound": "CCN(CCCNC(=O)COc1cc(=O)n(CC)c2ccccc12)Cc1ccccc1", "inhibition": "6.1% (inactive)"}
{"compound": "COc1cccc(C2C(C(=O)c3cc4ccccc4o3)=C(O)C(=O)N2c2cc(C)on2)c1", "note": "(stereo unspecified)", "inhibition": "-8% (inactive)"}
{"compound": "COc1cc(CC(NC(C)=O)C(=O)NC2CCN(c3nc(C)cc(C)c3C#N)CC2)cc(OC)c1", "note": "(stereo unspecified)", "inhibition": "-2.6% (inactive)"}
{"compound": "CC(C)CCNC(=O)c1ccc2c(Cl)c3c(nc2c1)CCC3", "inhibition": "85.9% (active)"}
{"compound": "CCC(C)NCCOCCOc1ccc(Cl)cc1Br", "note": "(stereo unspecified)", "inhibition": "-3.3% (inactive)"}
{"compound": "O=C(Cc1ccc(Cl)cc1Cl)NC1CCCCCC1", "inhibition": "-4.7% (inactive)"}
{"compound": "C/C(=N\\NC(=O)c1c(-c2ccccc2Cl)noc1C)c1cccc(NC(=O)C(C)C)c1", "inhibition": "77.1% (active)"}
{"compound": "COc1ccc(C2C(C(=O)N3CCCC3)c3cc(OC)c(OC)cc3C(=O)N2C)cc1OC", "note": "(stereo unspecified)", "inhibition": "-1.1% (inactive)"}
{"compound": "Cc1ccc(NC(=Nc2ccc(Br)cc2)N2CCOCC2)cc1C", "inhibition": "-2.9% (inactive)"}
{"compound": "COc1ccc(C2CC(c3ccc(Br)cc3)=NN2C(=O)CCC(=O)O)cc1OC", "note": "(stereo unspecified)", "inhibition": "-7.6% (inactive)"}
{"compound": "COC(=O)c1ccc(CSc2nc(-c3ccccc3)cs2)o1", "inhibition": "-2.6% (inactive)"}
{"compound": "O=C(Cn1nc(Cc2cccnc2)c2ccccc2c1=O)Nc1cc(F)ccc1F", "inhibition": "-6.7% (inactive)"}
{"compound": "COc1cc2c(C#N)c(N3CCCCC3)nc(N)c2c(N)n1", "inhibition": "-1.1% (inactive)"}
{"compound": "C=C(C)Cn1c(SCC(=O)O)nc2c1c(=O)[nH]c(=O)n2C", "inhibition": "-3.9% (inactive)"}
{"compound": "CC(C)CCNC(=O)c1ccc2c(SCC(=O)O)c3c(nc2c1)CCC3", "inhibition": "-1.8% (inactive)"}
{"compound": "N#Cc1c(N2CCCC2)nc(N)c2c(N)nc(N3CCCC3)cc12", "inhibition": "65.7% (active)"}
{"compound": "CC12CCC(=O)N1c1ccccc1C(=O)N2c1ccccc1", "note": "(stereo unspecified)", "inhibition": "66.6% (active)"}
{"compound": "Clc1ccc2nc(-c3ccc(Br)s3)cn2c1", "inhibition": "-4.3% (inactive)"}
{"compound": "COCCn1nnnc1C(c1cccc(C(F)(F)F)c1)N1CCOCC1", "note": "(stereo unspecified)", "inhibition": "-7% (inactive)"}
{"compound": "Cc1ccc2nsnc2c1NC(=O)CCl", "inhibition": "-1.6% (inactive)"}
{"compound": "COc1cc(/C=C2\\SC(=O)N(c3cccc(Cl)c3)C2=O)cc([N+](=O)[O-])c1O", "inhibition": "92.2% (active)"}
{"compound": "COc1cccc(-n2c(=O)c3sccc3n(CC(=O)NCC3CCCO3)c2=O)c1", "note": "(stereo unspecified)", "inhibition": "-10.8% (inactive)"}
{"compound": "C/C(=N\\NC(=O)C(=O)Nc1cccc(Cl)c1C)c1ccncc1", "inhibition": "-8% (inactive)"}
{"compound": "COC(=O)C1CCN(CCCOc2ccc(CN3CCN(c4ccc([N+](=O)[O-])cc4)CC3)cc2)CC1", "inhibition": "-8% (inactive)"}
